Source: PubChem BioAssay (NCATS)
Records with an inconclusive call do not appear. Where a call stands in place of a potency, no number is given. A number with no mark means an inactive call. Calls of active or inactive are those of the source. Calls follow the shape of the dose curve; as a rule, active = well fitted curve in the direction sought with a large enough effect; inconclusive = small, poorly fitted or top-dose-only effect, or another doubt; inactive = no such curve, though single readings can be large; an effect the other way counts as inactive or inconclusive. Where a SMILES comes first, the peptide text is derived from it.

Legend:
[1] = P-glycoprotein substrates identified in KB-8-5-11 adenocarcinoma cell line, qHTS therapeutic library screen (AID 1346987); also: nearly all actives have a fitted effect of over 65% in size; as to activity change, negative = cytotoxicity: series mostly up to about 44 µM
Outline: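 Steps: plate 500 KB-8-5-11 cells/well in DMEM + 10% FCS (colchicine removed); pin compounds in dose-response; incubate 72 h, 37 degree C, 5% CO2; add CellTiter-Glo, 5 min; read luminescence.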

[2] = system: Zika virus NS2B-NS3 protease (linked construct); experiment: Primary screen NINDS Rhodamine qHTS for Zika virus inhibitors (AID 1347160); also: nearly all actives have a fitted effect of over 55% in size; also: potency is read from the fitted curve at half-maximal effect
Outline: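 In 10 mM Tris-HCl pH 8.0 containing 0.01% Tween 20, linked NS2B-NS3 protease (25 nM final) is exposed to test compounds for 15 min. Cleavage of 1.5 microM Rhodamine110 substrate is tracked by fluorescence over 15 min.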

[3] = system: Zika virus NS2B-NS3 protease (unlinked complex); experiment: Primary screen GU Rhodamine qHTS for Zika virus inhibitors: Unlinked NS2B-NS3 protease assay (AID 1347159); also: nearly all actives have a fitted effect of over 60% in size; also: potency is read from the fitted curve at half-maximal effect
Outline: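 Percent inhibition derives from the 15-min fluorescence change (ex 480, em 540 nm), normalized to no-enzyme and no-inhibitor wells. Reactions contained 25 nM NS2B-NS3 complex and 1.5 microM substrate in 10 mM Tris-HCl pH 8.0.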

Furin (Homo sapiens) = Furin (Homo sapiens) (UniProt P09958); experiment: Furin counterscreen qHTS for Zika virus inhibitors (AID 1347149); also: potency is read from the fitted curve at half-maximal effect; nearly all actives have a fitted effect of over 70% in size
Outline: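 Fluorogenic cleavage of BOC-RVRR-AMC (2 microM final, Km ~15 µM) was monitored (ex 340, em 450 nm) at 37C after 15 min RT preincubation of 5 nM furin with compounds in HEPES pH 7.0 buffer with CaCl2 and Triton X-100. Percent inhibition was fitted to a 4-parameter Hill curve.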

[4] = system: Zika virus NS2B-NS3 protease (unlinked complex); experiment: Confirmatory screen GU AMC qHTS for Zika virus inhibitors (AID 1347153);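 also: enzyme at 25 nM with substrate at 10 µM below its Km of 18.3 µM; potency is read from the fitted curve at half-maximal effect; nearly all actives have a fitted effect of over 70% in size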
Outline: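 Compounds were preincubated 15 min at room temperature with 25 nM noncovalent NS2B-NS3 protease at pH 8.0; AMC substrate added at 10 microM and 15-min fluorescence gain (340/450 nm) converted to percent inhibition, fitted 4-parameter.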

[5] = Confirmatory screen NINDS Rhodamine qHTS for Zika virus inhibitors (AID 1347161); also: nearly all actives have a fitted effect of over 60% in size; also: potency is read from the fitted curve at half-maximal effect;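 as to activity change, negative = inhibition: purified Zika NS2B-NS3 protease with linked NS2B cofactor domain and Rhodamine110 peptide substrate; series mostly up to about 110 µM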
Outline: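 Purified linked NS2B-NS3 protease (NS2B hydrophilic domain joined to NS3 protease by flexible linker), 25 nM in 10 mM Tris-HCl pH 8.0, 0.01% Tween 20. Compounds titrated, 15 min preincubation at room temperature; 1.5 microM Rhodamine110 substrate, FITC fluorescence change over 15 min.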

[6] = system: Zika virus NS2B-NS3 protease (linked construct); experiment: 384 well plate NINDS Rhodamine confirmatory qHTS for Zika virus inhibitors (AID 1347164);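 also: fluorescence from protease cleavage of Ac-LKRR-rhodamine 110 substrate; nearly all actives have a fitted effect of over 65% in size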; also: potency is read from the fitted curve at half-maximal effect; as to activity change, negative = inhibition: top concentration of the series differs between compounds
Outline: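 Enzyme (final 5/30/60 nM) + cpd (DMSO), ~15 min; add Ac-LKRR-Rd 10 microM final; 25 min RT, dark; FI ex 485/em 538; normalized to no-enzyme, no-inhibitor ctrls; aprotinin intraplate ctrl.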

[7] = system: Zika virus NS2B-NS3 protease (linked construct); experiment: Confirmatory screen NINDS AMC qHTS for Zika virus inhibitors (AID 1347152); also: potency is read from the fitted curve at half-maximal effect; nearly all actives have a fitted effect of over 70% in size
Outline: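 Enzyme (1 nM, linked construct) was preincubated with compound for 15 minutes at room temperature in 10 mM Tris-HCl pH 8.0 with 0.01% Tween 20. Bz-Nle-Lys-Arg-Arg-AMC was then added to 10 microM, and AMC fluorescence was recorded immediately and after 15 minutes.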

[8] = system: Zika virus NS2B-NS3 protease (linked); experiment: 384 well plate NINDS AMC confirmatory qHTS for Zika virus inhibitors (AID 1347163); also: potency is read from the fitted curve at half-maximal effect; nearly all actives have a fitted effect of over 50% in size
Outline: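 Linked NS2B-NS3 protease (final 5 nM, 30 nM or 60 nM) was preincubated with compounds (final up to 1 mM) for ~15 minutes. Ac-VKTGKR-AMC substrate (final 30 microM) then reacted for 25 minutes at room temperature in the dark. Fluorescence (ex 355/em 460 nm) was normalized to no-enzyme and no-inhibitor controls.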

Sequence of Furin (Homo sapiens) (P09958 whole entry, looked up): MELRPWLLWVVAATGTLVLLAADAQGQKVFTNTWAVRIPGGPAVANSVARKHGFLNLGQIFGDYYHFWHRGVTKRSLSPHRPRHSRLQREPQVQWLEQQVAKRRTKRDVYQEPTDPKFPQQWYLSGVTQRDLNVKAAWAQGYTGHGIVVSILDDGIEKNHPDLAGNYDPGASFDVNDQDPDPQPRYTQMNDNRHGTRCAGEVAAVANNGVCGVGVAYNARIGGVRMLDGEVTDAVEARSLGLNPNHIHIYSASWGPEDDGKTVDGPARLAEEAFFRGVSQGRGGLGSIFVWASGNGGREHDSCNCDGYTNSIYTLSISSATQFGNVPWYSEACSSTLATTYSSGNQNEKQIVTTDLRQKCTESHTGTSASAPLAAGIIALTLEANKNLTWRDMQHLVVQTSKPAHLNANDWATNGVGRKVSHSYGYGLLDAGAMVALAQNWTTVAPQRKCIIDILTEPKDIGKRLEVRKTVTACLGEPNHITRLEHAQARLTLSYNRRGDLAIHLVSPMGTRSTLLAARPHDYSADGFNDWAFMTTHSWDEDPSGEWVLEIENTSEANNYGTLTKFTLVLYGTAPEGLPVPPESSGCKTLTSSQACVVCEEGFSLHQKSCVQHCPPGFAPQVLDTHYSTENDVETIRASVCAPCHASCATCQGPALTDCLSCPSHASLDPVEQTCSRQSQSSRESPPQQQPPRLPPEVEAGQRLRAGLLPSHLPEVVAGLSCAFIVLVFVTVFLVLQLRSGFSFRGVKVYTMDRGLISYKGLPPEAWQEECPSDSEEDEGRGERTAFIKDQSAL

CC(=O)O[C@@H]1C=C2[C@H](CC[C@@]3(C)[C@@]2(O)CC[C@H]2Cc4c([nH]c5ccccc45)[C@@]23C)O[C@@H]1C(C)(C)O
Potency [1]: inactive | Potency [2]: inactive

O=C(Nc1cc(-c2ccccc2)nn1-c1ccccc1F)c1ccc([N+](=O)[O-])cc1
Potency [1]: inactive | Potency [2]: inactive

CC[C@H](NC(=O)c1c(O)c(-c2ccccc2)nc2ccccc12)c1ccccc1
Potency [1]: inactive | Potency [2]: inactive

O=C(OC(C(F)(F)F)C(F)(F)F)N1CCN(Cc2cccc(Oc3ccccc3)c2)CC1
Potency [3]: inactive

C=CCC/C=C/C#CCCCCCCCC[C@H]1C(=O)O[C@H](C)[C@@H]1O
Potency [1]: inactive | Potency [2]: inactive

C/C1=C\CC[C@]2(C)O[C@H]2C(=O)c2c(C)coc2C1
Potency [1]: inactive | Potency [2]: inactive

C=C(C)C1Cc2c(ccc3c2OCC(c2ccc(O)cc2O)C3)O1 (stereo not given)
Potency [1]: inactive | Potency [2]: inactive

C=C(C(=O)O)[C@@H]1CC[C@H](C)[C@@H]2CC(=O)C(C)=C2C1
Potency [1]: inactive | Potency [2]: inactive

C[C@]12CC[C@@H]3c4ccc(O)cc4CC[C@H]3[C@@H]1C[C@@H](O[C@@H]1O[C@H](C(=O)O)[C@@H](O)[C@H](O)[C@H]1O)[C@@H]2O
Potency [1]: inactive | Potency [2]: inactive

CC(=O)OC/C(=C/C(=O)O)CC[C@@H]1C(C)=CC(=O)[C@@H]2C(C)(C)CCC[C@@]12C
Potency [1]: inactive | Potency [2]: inactive

CCC(C)/C=C(C)/C=C/C1=CC2=C(Cl)C(=O)C(C)(OC(C)=O)C(=O)C2=CN1C(CCCN=C(N)N)C(=O)O (stereo not given)
Potency [1]: inactive | Potency [2]: inactive

O=C(O)CC1CCC(c2ccc(-c3ccc(Nc4ccc(C(F)(F)F)nc4)cn3)cc2)CC1 (stereo not given)
Potency (Furin (Homo sapiens)): 78.4 µM (active) | Potency [4]: 44.1 µM (active) | Potency [3]: 6.31 µM (active) | Potency [2]: 10 µM (active) | Potency [5]: 4.41 µM (active) | Potency [6]: inactive

C[C@@H]1O[C@@H](O[C@H]2[C@@H]3C=CO[C@@H](O[C@@H]4O[C@H](CO)[C@@H](O)[C@H](O)[C@H]4O)[C@@H]3[C@@]3(CO)O[C@@H]23)[C@H](O)[C@H](OC(=O)/C=C/c2ccc(O)c(O)c2)[C@H]1O
Potency [1]: inactive | Potency [2]: inactive

CC(=O)O[C@@H]1C(O)C[C@@]2(C)C(CC[C@@H](C)C23Cc2c(O)cc4c(c2O3)CNC4=O)C1(C)C (stereo not given in full)
Potency [1]: inactive | Potency [2]: inactive

C=CCc1cc(OC)c(OC(C)C(O)c2ccc(O)c(OC)c2)c(OC)c1 (stereo not given)
Potency [1]: inactive | Potency [2]: inactive

COc1ccc(OC2OC(CO[C@@H]3O[C@@H](C)[C@H](O)[C@@H](O)[C@H]3O)C(O)C(O)C2O)cc1OC (stereo not given in full)
Potency [1]: inactive | Potency [2]: inactive

COc1c(C)c(OCC=C(C)C)cc2c1COC2=O
Potency [1]: inactive | Potency [2]: inactive

CC1=C(CCC(C)O[C@@H]2O[C@H](CO)[C@@H](O)[C@H](O)[C@H]2O)C(C)(C)CC(O)C1 (stereo not given in full)
Potency [1]: inactive | Potency [2]: inactive

CC/C=C\CC1C(CC(=O)O)CCC1OC1OC(CO)C(O)C(O)C1O (stereo not given)
Potency [1]: inactive | Potency [2]: inactive

CC[C@@H]1[C@H]2CCCCN3C(=O)C[C@H]([C@@H]4[C@H]1OC(=O)[C@H]4C)[C@@H]23
Potency [1]: inactive | Potency [2]: inactive

C=C1C(=O)O[C@@H]2/C=C(\C)CC/C=C(\C(=O)O[C@@H]3O[C@H](CO)[C@@H](O)[C@H](O)[C@H]3O)CC[C@@H]12
Potency [1]: inactive | Potency [2]: inactive

CC(O)C(=O)/C=C/C=C/C(=O)OC1C=C2COC(=O)C2(O)C2(C)CCCC(C)(C)C12 (stereo not given)
Potency [1]: inactive | Potency [2]: inactive

CCOc1ccc(-c2cc(NC(=O)c3c(F)cccc3F)c(C(=O)O)s2)cc1
Potency [7]: 17.5 µM (active) | Potency [4]: 27.8 µM (active) | Potency [2]: 5.01 µM (active) | Potency [5]: 3.12 µM (active) | Potency [8]: 7.08 µM (active) | Potency [6]: 5.01 µM (active)

CSCC[C@H](NC(=O)[C@H](CO)NC(=O)[C@H](CCC(=O)O)NC(C)=O)C(=O)N[C@H](C=O)CC(=O)O (Ac-ESMD-aldehyde)
activity change, negative = cytotoxicity [1]: 5.02% [at 9.29 µM] | activity change, negative = inhibition [5]: 12.5% [at 22.2 µM]

C[C@@H]1O[C@@H](OC2C(O[C@H]3[C@H](O[C@H]4CC[C@@]5(C)C(CC[C@]6(C)C5CC=C5C7CC(C)(C)CC(O)[C@]7(C)CC[C@]56C)C4(C)C)O[C@H](C(=O)O)[C@@H](O)[C@@H]3O)OC(CO)C(O)C2O)[C@H](O)[C@H](O)[C@H]1O (stereo not given in full)
activity change, negative = cytotoxicity [1]: 3.3% [at 9.29 µM] | Potency [2]: inactive

O=C(O)c1cccc(CN2C(=O)/C(=C(\c3ccccc3)c3ccc(Cl)cc3)c3ccccc32)c1
Potency [3]: 1.41 µM (active)

C=C1C[C@@]2(O)O[C@@]3(C[C@H]2C(C)C)[C@@H](C)CC[C@@H]13
Potency [1]: inactive | Potency [2]: inactive
